BAZ2B block: BAZ2B (human) inhibition | AID 504333 | Potency, µM (titrated, usually from 114 µM), for the others: at the highest dose activity change, negative = inhibition, hits mostly inhibitors | actives 4.4% (n = 360,000) | AlphaScreen BAZ2B-H3K14Ac peptide displacement | Q9UIF8; further: on the % scale 0 is the no-effect control and ±100 the full control effect; nearly all actives have a fitted effect of over 60% in size
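AlphaScreen luminescence quantifies BAZ2B engagement of H3K14Ac peptide; the protein and biotinylated peptide are both at 50 nM final, buffer PBS pH 7.4 with 0.01% Tween-20, all steps at room temperature.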
VDR inh: inhibitors of human vitamin D receptor; P11473; VDR-SRC2-3 peptide fluorescence polarization, 2 h; Potency, µM, inactives show max response, negative = inhibition, usual class: inhibitors; actives 0.93% (n = 400,000); AID 504847; further: on the % scale 0 is the no-effect control and ±100 the full control effect
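After 23 nl compound addition and a short centrifugation, plates sat for 2 hours at ambient temperature; polarization of fluorescence then indicated loss of VDR binding to peptide SRC2-3.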
JMJD2A Tudor inh: JMJD2A Tudor domain (human) inhibition; Potency, µM (doses to about 114 µM), for inactives: at the highest dose activity change, negative = inhibition, actives largely listed as inhibitors; actives 4.4% (n = 390,000); AlphaScreen JMJD2A-Tudor / H3K4me3 peptide binding; further: on the % scale 0 is the no-effect control and ±100 the full control effect; nearly all actives have a fitted effect of over 50% in size
HP1b binding inh: HP1-beta chromodomain-methylated histone interaction inhibition; P83916; AlphaScreen HP1-beta / biotin-H3K9me3 peptide binding; Potency, µM (top dose mostly 114 µM), inactives show top-dose activity change, negative = inhibition, hits mostly inhibitors; actives 0.56% (n = 390,000); AID 540317; further: nearly all actives have a fitted effect of over 70% in size
Target sequence (P83916 whole entry, looked up): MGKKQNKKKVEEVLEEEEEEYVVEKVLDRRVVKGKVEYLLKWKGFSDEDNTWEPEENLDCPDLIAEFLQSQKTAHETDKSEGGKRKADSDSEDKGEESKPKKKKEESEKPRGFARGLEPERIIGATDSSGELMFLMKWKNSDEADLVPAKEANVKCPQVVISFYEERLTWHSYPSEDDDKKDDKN
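HP1-beta protein (50 nM final) preincubated 30 min at room temperature with biotinylated H3(1-18)K9me3 peptide (50 nM) in PBS pH 7.4, 0.01% Tween-20, then compound added for 30 min. AlphaScreen streptavidin donor/nickel chelate acceptor beads (10 ug/mL final), 30 min dark, luminescence read.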
PLK1 PBD inh: blocks phosphopeptide binding to human PLK1 polo-box domain. Potency, µM, for the others: max response, negative = inhibition, actives largely listed as inhibitors. P53350. actives 2.8% (n = 360,000). Plk1 PBD binding of FITC phosphopeptide, fluorescence polarization; further: series mostly up to about 57 µM; on the % scale 0 is the no-effect control and ±100 the full control effect; nearly all actives have a fitted effect of over 65% in size
Target sequence (P53350 whole entry, looked up, the tested form may be a part): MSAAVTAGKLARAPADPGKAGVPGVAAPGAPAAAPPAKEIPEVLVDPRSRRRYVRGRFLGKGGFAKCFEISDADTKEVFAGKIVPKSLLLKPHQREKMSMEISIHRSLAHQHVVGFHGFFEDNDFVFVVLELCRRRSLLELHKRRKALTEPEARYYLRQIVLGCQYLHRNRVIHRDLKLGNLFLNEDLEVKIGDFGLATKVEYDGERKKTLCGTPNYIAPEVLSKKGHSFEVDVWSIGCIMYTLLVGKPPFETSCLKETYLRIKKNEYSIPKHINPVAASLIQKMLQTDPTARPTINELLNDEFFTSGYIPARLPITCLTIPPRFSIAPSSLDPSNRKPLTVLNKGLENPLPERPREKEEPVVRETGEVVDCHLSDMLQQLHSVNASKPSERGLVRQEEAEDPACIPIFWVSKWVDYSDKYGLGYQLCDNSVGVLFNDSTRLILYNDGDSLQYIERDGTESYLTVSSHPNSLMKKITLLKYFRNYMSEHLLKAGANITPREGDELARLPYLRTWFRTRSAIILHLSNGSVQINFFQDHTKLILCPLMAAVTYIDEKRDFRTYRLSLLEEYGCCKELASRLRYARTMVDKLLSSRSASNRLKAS
G9a block: inhibitors of human histone lysine methyltransferase G9a; Q96KQ7; G9a H3K9 monomethylation, AlphaScreen, 2 h; Potency, µM (doses to about 102 µM), for inactives: top-dose activity, negative = inhibition, most hits filed as inhibitors; actives 8.8% (n = 350,000); AID 504332; further: on the % scale 0 is the no-effect control and ±100 the full control effect; nearly all actives have a fitted effect of over 75% in size
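Step 1: enzyme (final 20 nM) with compound, 15 min RT. Step 2: substrate peptide 500 nM and SAM 20 uM, 2 h RT. Step 3: anti-H3K9me1 antibody and AlphaScreen beads, 10 min, then plate read.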
* hit, by the source's call; ? = inconclusive; · = not tested or not shown; ! = not active in a repeat; [ ] = dose if it differs, or a comment. An excerpt weighted towards active compounds, which were near 11% of everything screened. The call rests on the fitted dose curve; in most records, active means well fitted curve in the direction sought with a large enough effect; inconclusive means small, poorly fitted or top-dose-only effect, or another doubt; inactive means no such curve, though single readings can be large; an effect the other way counts as inactive or inconclusive. Potency means the concentration at half of the fitted maximal effect.

SMILES | BAZ2B block | VDR inh | JMJD2A Tudor inh | HP1b binding inh | PLK1 PBD inh | G9a block
Clc1ccccc1-c1cncnc1NCCc1cnc[nH]1 | · | -20.4% | · | · | · | 0.0%[0.501 µM]
C[C@]12CCC(=O)C=C1CCC1C2CC[C@@]2(C)C1CC[C@@]2(O)CC#N (some centres undefined) | 2.6% | 0.6% | -5.5% | 46.6% | -0.9% | -8.2%[59 µM]
O=c1[nH]c(=S)[nH]c(O)c1N=Nc1ccc(-c2ccccc2)cc1[N+](=O)[O-] | 7.94µM* | · | · | · | · | 11.2µM*
O=[N+]([O-])c1cc(Cl)c(O)c(-[n+]2c(-c3ccccc3)cc(-c3ccccc3)cc2-c2ccccc2)c1 | ? | -9.5% | ? | 4.5% | 1.1% | 50.1µM*
COc1ccc2nc(NC(=O)CCNS(=O)(=O)c3ccc4c(c3)oc(=O)n4C)sc2c1 | ? | -0.8% | -6.9% | 19.1% | -1.1% | 12.3%[12.7 µM]
C[n+]1c(-c2ccccc2)c2cc(N)ccc2c2ccc(N)cc21 | 39.8µM* | -16.2% | ? | -21.2% | -22.0% | ?
O=C(N=Nc1c(O)[nH]c(=O)[nH]c1=O)C1COc2ccccc2O1 (centres undefined) | -5.4% | ? | -2.7% | 29.0% | -12.0% | 44.7µM*
COc1cc(C2c3cc4c(c(O)c3CC3COC(=O)C32)OCO4)cc(OC)c1O (centres undefined) | · | -0.2% | -15.6% | 18.8% | · | ·
CCC(=O)Nc1nc2ccccc2n1CCN(C)C | ? | 9.8% | 39.8µM* | -11.2% | -2.6% | 31.6µM*
CC(=O)Nc1ccc(N=Cc2c(O)n(Cc3ccco3)c(=O)[nH]c2=O)cc1 | -27.4% | -3.6% | -24.9% | 37.0% | -14.3% | 50.1µM*
CCN(CC)C(=O)CN1CCN(c2ccccc2F)CC1 | ? | 8.8% | 8.91µM* | ? | 2.4% | 31.6µM*
Cc1noc(C(=O)Nc2sc3c(c2C#N)CCC3)c1Cl | -33.6% | -5.2% | -28.3% | -3.6% | 23.8µM* | 44.7µM*
CN(C)CCOc1ccc(/C(=C(/CCCl)c2ccccc2)c2ccccc2)cc1 | · | -8.3% | 25.1µM* | -18.2% | 4.2% | ?
COC(=O)C1=C(c2ccc(F)cc2OCc2ccccc2)C[C@@H]2CC[C@H]1N2C(=O)NCc1ccccc1 | -13.1% | 14.2% | -11.8% | 14.1% | -14.9% | -27.9%[2.33 µM]
COc1cccc(N2C(=O)NC(=O)/C(=C/c3ccc4c5c(cccc35)CC4)C2=O)c1 | 50.1µM* | · | · | · | · | 10µM*
CCOc1cccc(=NC2CCCCC2)c2c(C)n(C)c(C)c12 | ? | -5.1% | ? | ? | -3.4% | 50.1µM*
Brc1ccccc1CNCCc1ccc2c(c1)OCO2 | ? | -16.4% | 3.16µM* | ? | -8.5% | ·
Cn1nc(-c2ccc(OCC(=O)N3CCN(Cc4ccccc4)CC3)cc2)c2ccccc2c1=O | -11.7% | -0.7% | ? | 11.1% | -1.7% | 19.1%[59 µM]
CCOc1ccccc1NC(=O)CCn1cccc1 | · | 21.6% | -16.6% | 7.9% | -10.7% | ?
COc1cccc(N2C(=O)CC(=O)NC2=O)c1 | -7.1% | -28.4% | -24.6% | 2.9% | -13.3% | ?
COc1cc2c(cc1O)C[C@H]1c3c(cc(O)c(OC)c3-2)CCN1C | 1.3% | -2.6% | -17.3% | 14.9% | 2.0% | -5.1%[59 µM]
CC(=O)OC1CC(OC(C)=O)[C@]2(C)C(CC(OC(C)=O)[C@]3(C)C2CC[C@@]2(C)C(c4ccoc4)C[C@H]4O[C@]432)C1(C)C (some centres undefined) | · | 1.0% | · | · | · | -27.3%[2.33 µM]
O=c1c(C=NCc2cccs2)c(O)n(C2CCCCC2)c(=O)n1C1CCCCC1 | -19.5% | -14.9% | -7.8% | 24.9% | -12.7% | 3.4%
COc1cccc(CN2CCN(C(=O)Cc3ccccc3OC)CC2)c1 | -10.0% | -6.9% | -5.3% | 29.7% | -7.7% | ·
CCCCC(=O)N/N=C/c1c(O)n(CCCC)c(=S)[nH]c1=O | 70.8µM* | -14.7% | -25.6% | 19.2% | -0.9% | 19.9%
SMILES | BAZ2B block | VDR inh | JMJD2A Tudor inh | HP1b binding inh | PLK1 PBD inh | G9a block
CN1CCc2cc(O)cc3c2[C@H]1Cc1ccc(O)c(O)c1-3 | · | 4.47µM*! | 7.94µM* | ? | -9.9% | 1.68µM*
Fc1ccccc1N1CCN(Cc2c(F)cccc2F)CC1 | 31.6µM* | -7.0% | 3.55µM* | ? | -11.2% | 1.41µM*
C[C@](O)(CS(=O)(=O)c1ccc(F)cc1)C(=O)Nc1ccc(C#N)c(C(F)(F)F)c1 | · | -11.1% | · | · | · | ?
Cc1ccc(/C=C2/C(=O)NC(=O)N(C)C2=O)cc1 | -33.3% | -8.7% | -14.4% | 20.3% | 10.6µM* | -26.5%[59 µM]
CC(C)CCOP(N)(=O)Oc1ccccc1 (centres undefined) | -1.8% | -15.9% | -17.9% | 17.4% | -28.7% | 14.2%
Cn1c(O)c(C(=O)c2ccccc2Cl)c(=O)n(C)c1=O | · | -16.6% | 89.1µM* | 17.7% | -5.8% | ?
O=C1CCCc2c1nc(-c1ccccc1)n2O | 4.3% | -6.0% | -22.4% | -14.5% | ? | -24.0%[12.7 µM]
Cc1ccc2c(c1)Cc1c(C(=O)NN3CCCCC3)nn(-c3ccc(Cl)cc3Cl)c1-2 | · | -0.4% | · | · | · | ·
CC[C@H]1CN2CCc3cc(OC)c(OC)cc3[C@H]2C[C@@H]1C[C@@H]1NCCc2cc(OC)c(OC)cc21 | · | 0.7% | · | · | · | 20.0%[59 µM]
O=P(Oc1ccccc1)(Oc1ccccc1)c1ccccc1 | 0.891µM* | ? | 34.4% | 79.8% | -4.7% | ·
O=C(O)CCCc1ccc(N(CCCl)CCCl)cc1 | 56.2µM* | ? | -30.9% | 21.7% | -21.2% | -0.9%[59 µM]
CCN(CC)C(=O)c1ccc2c(c1)C1C(Cl)C(Sc3ccccc3[N+](=O)[O-])CC1C(C(=O)O)N2 (centres undefined) | 20µM* | 2.1% | ? | 11.2µM* | 6.7µM* | 7.94µM*
CCN1C(=O)NC(=O)/C(=C\c2cn(CC(=O)N3CCCCC3)c3ccccc23)C1=O | 3.8% | -10.1% | 1.1% | 30.5% | ? | -11.3%
Cn1c(NN=O)nc2ccccc21 | ? | 13.7% | ? | -1.6% | -4.7% | 8.91µM*
Fc1ccccc1N1CCN(Cc2ccc3c(c2)OCO3)CC1 | 35.5µM* | 6.7% | 3.55µM* | ? | -5.4% | 7.94µM*
CCN(CC)CCN=Cc1c(O)n(Cc2ccco2)c(=O)[nH]c1=O | -5.1% | 1.9% | -9.3% | -11.6% | -8.6% | ·
O=C(CN1C(=O)S/C(=C\C=C\c2ccccc2)C1=O)Nc1ccccc1C(=O)O | -33.2% | 79.4µM* | -17.8% | -2.8%[57 µM] | 18.9µM* | ?
CCN1CCN(Cc2nc3ccc([N+](=O)[O-])cc3c(=O)n2-c2ccccc2F)CC1 | 2.1% | 1.5% | 6.9% | 22.5% | -7.4% | ?
CCCNc1nc(-c2cc(C(=O)Nc3ccccc3)on2)cc(C(C)C)n1 | · | -11.0% | -8.6% | 52.1% | -9.5% | ·
CC(n1cc(C[C@H](N)C(=O)O)c2ccccc21)n1cc(C[C@H](N)C(=O)O)c2ccccc21 | · | ? | · | · | · | 4.8%[59 µM]
S=c1[nH]nc(-c2cccs2)n1C1CCCCC1 | -4.2% | 8.6% | 6.31µM* | 9.5% | -21.7% | ·
